In the library only some 19% were active in any assay of this set; here they are far more common.
HT1080-NT tox: qHTS for induction of synthetic lethality in tumor cells producing 2HG: qHTS for the HT-1080-NT fibrosarcoma cell line | HT-1080-NT fibrosarcoma viability, CellTiter-Glo ATP luminescence, 48 h | Potency, µM (titrated, usually from 46.1 µM), usual class: cytotoxic | 360,000 tested, 1.6% active | AID 686970, 2013;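 also: NT is the 2HG producing partner of a matched IDH1 knockdown line; nearly all actives have a fitted effect of over 55% in size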
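Fibrosarcoma NT cells, 750 per well in 5% FBS RPMI, were exposed to compound for 48 hours. Viability: CellTiter-Glo luminescence.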
TDP1 cell noCPT: qHTS for Inhibitors of human tyrosyl-DNA phosphodiesterase 1 (TDP1): qHTS in cells in absence of CPT. DT40 Tdp1-/- hTDP1 cells, no CPT, ATP luminescence, 48 h. Potency, µM (doses to about 46.2 µM), most hits filed as inhibitors. 420,000 tested, 15% active. AID 686978, 2013; also: nearly all actives have a fitted effect of over 55% in size
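Luminescent ATP content (CellTiter-Glo) served as the growth readout. Knockout chicken DT40 cells expressing human TDP1 were exposed to compounds without camptothecin for a minimum 48 hr at 37 °C.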
HT1080 IDH1KD tx: qHTS for induction of synthetic lethality in tumor cells producing 2HG: qHTS for the HT-1080-IDH1KD cell line; AID 686971, 2013; 360,000 tested, 2% active; Potency, µM (titrated, usually from 46.1 µM), actives largely listed as cytotoxic; HT-1080 IDH1 knockdown viability, ATP luminescence, 48 h
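Knockdown cells (IDH1KD HT-1080) received compounds 2 h after plating at 750 cells/well and were kept 48 h at 37 °C in 5% FBS RPMI. A CellTiter-Glo luminescence read gave % activity for curve fitting.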
IL-1B inflam inh: qHTS for Inhibitors of Inflammasome Signaling: IL-1-beta AlphaLISA Primary Screen. THP-1 LPS/ATP IL-1B secretion, AlphaLISA, 16 h; stronger effect = lower value. activity change, % at 57.5 µM. 360,000 tested, 4.7% active. AID 743279, 2014; in the data active = activity change below about -50%; inconclusive = mostly about -30% to -49%
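THP-1 cells pretreated 1 hr with compounds (up to 57.5 uM final), then stimulated with LPS (250 ng/mL final) plus ATP (1.25 mM final); secreted IL-1B measured by AlphaLISA after 16 hr, decreased signal indicating inhibition.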
DT40 TDP1 CPT: qHTS for Inhibitors of human tyrosyl-DNA phosphodiesterase 1 (TDP1): qHTS in cells in presence of CPT | chicken DT40 Tdp1-/-;hTDP1 cells + 20 nM CPT, ATP luminescence, 48 h | Potency, µM (highest dose often 46.2 µM), actives largely listed as inhibitors | 420,000 tested, 12% active | AID 686979, 2013; also: nearly all actives have a fitted effect of over 55% in size
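Chicken DT40 Tdp1-/- cells stably complemented with human TDP1 were seeded at 400 cells/well in medium containing 20 nM camptothecin, exposed to pin-transferred compounds, and grown at 37 °C for at least 48 hr. Viability was read as ATP luminescence.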
ELG1 DNA repair: qHTS screen for small molecules that inhibit ELG1-dependent DNA repair in human embryonic kidney (HEK293T) cells expressing luciferase-tagged ELG1; HEK293T ELG1-luciferase reporter, luminescence, 16 h; DNA damage induced by 5-fluorouridine; Potency, µM (series often up to 46.1 µM), usual class: inhibitors; 330,000 tested, 2.3% active; also: nearly all actives have a fitted effect of over 55% in size
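HEK293T cells expressing luciferase-tagged ELG1 (2,000/well) received 5-Fluorouridine plus compound or DMSO for 16 hr at 37 °C. Luciferase was read by ONE-Glo luminescence after 30 min at room temperature.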
Large screens that a line does not name were inactive. Unless noted, calls follow the shape of the dose curve; as a rule, active = well fitted curve in the direction sought with a large enough effect; inconclusive = small, poorly fitted or top-dose-only effect, or another doubt; inactive = no such curve, though single readings can be large; an effect the other way counts as inactive or inconclusive.

CN1C(=S)SC(N(O)C(=O)Nc2ccc(Cl)c(Cl)c2)C1(C)C (centres undefined)	TDP1 cell noCPT 16µM, HT1080 IDH1KD tx inconclusive, DT40 TDP1 CPT 21µM, ELG1 DNA repair inconclusive
O=C(C[C@H]1CC[C@@H](NC(=O)Cc2cccnc2)[C@@H](CO)O1)NCc1ccc2c(c1)OCO2	none (no result: ELG1 DNA repair)
COc1ccc(N2C(=O)CC(Sc3n[nH]c(-c4ccccc4)n3)C2=O)cc1 (centres undefined)	TDP1 cell noCPT 1.16µM, DT40 TDP1 CPT 0.461µM
O=C(Nc1ccc2c(c1)OCO2)c1cc(C2CCCN(C(=O)CCCc3ccccc3)C2)on1 (centres undefined)	HT1080-NT tox 16.4µM, TDP1 cell noCPT inconclusive, HT1080 IDH1KD tx inconclusive, DT40 TDP1 CPT 18.4µM (no result: ELG1 DNA repair)
COc1ccccc1C(=O)Nc1ccnn1C1CCN(Cc2cc(C)c(C)cc2C)CC1	TDP1 cell noCPT 18µM, DT40 TDP1 CPT inconclusive, ELG1 DNA repair 23µM
O=C(Cc1cccc(F)c1)N1CCOCC1	DT40 TDP1 CPT inconclusive (no result: ELG1 DNA repair)
CCOC(=O)C1(CCc2ccccc2)CCN(Cc2ccc(OC)cc2)CC1	none
O=C(Nc1nnc(COc2ccc(Cl)cc2)s1)c1ccc([N+](=O)[O-])cc1	none
Cc1cc(NC(=O)CCSc2nc(-c3ccco3)cc(C(F)(F)F)n2)no1	HT1080-NT tox inconclusive, HT1080 IDH1KD tx inconclusive
CN(C)S(=O)(=O)NC(=O)C1=C(N2CCCC2)COC1=O	none
O=C(COc1ccccc1C(=O)O)Nc1ccc(SC(F)F)cc1	TDP1 cell noCPT 16µM, DT40 TDP1 CPT 16µM, ELG1 DNA repair inconclusive
Cc1[nH][nH]c(=O)c1C(c1c(C)[nH][nH]c1=O)c1cn(Cc2ccc(Cl)c(Cl)c2)c2ccccc12	TDP1 cell noCPT 2.1µM, HT1080 IDH1KD tx inconclusive, IL-1B inflam inh -98, DT40 TDP1 CPT 2.1µM, ELG1 DNA repair inconclusive
O=C(COc1ccc([N+](=O)[O-])cc1)N1CCC(c2nc3ccccc3s2)CC1	TDP1 cell noCPT 9.2µM, DT40 TDP1 CPT 7.3µM (no result: HT1080-NT tox, HT1080 IDH1KD tx, IL-1B inflam inh, ELG1 DNA repair)
C#CCn1c(=NC(=O)c2cc(Cl)sc2Cl)sc2cc(S(N)(=O)=O)ccc21	none
CCN1C(=O)N/C(=C/c2cc(C)n(Cc3ccccc3)c2C)C1=O	TDP1 cell noCPT inconclusive, DT40 TDP1 CPT 18µM, ELG1 DNA repair inconclusive
CC(C)C[C@H]1CN=C(Nc2ccccc2)N1CCC1CCCCC1	TDP1 cell noCPT 16µM, DT40 TDP1 CPT inconclusive
CC(C)[C@H](NC(=O)c1cc2cc(Cl)ccc2n1C)C(=O)N[C@@H](C(=O)O)c1ccccc1	none
CC(/C=C/c1ccccc1)=N\Nc1nc(C)cc(C)n1	TDP1 cell noCPT 5.2µM, DT40 TDP1 CPT 4.6µM, ELG1 DNA repair inconclusive
CCCn1c(SCc2nc(-c3ccc(OC)c(OC)c3)no2)nnc1-c1ccccc1	TDP1 cell noCPT 18µM, DT40 TDP1 CPT inconclusive (no result: HT1080-NT tox, HT1080 IDH1KD tx, IL-1B inflam inh, ELG1 DNA repair)
NC1=NC(=O)/C(=C/c2cc(Br)c(O)c(Br)c2)S1	ELG1 DNA repair inconclusive
CCC(=O)N1CCN(c2nc3ccccc3s2)CC1	TDP1 cell noCPT inconclusive, ELG1 DNA repair inconclusive
CCOC(=O)C1(CCc2ccccc2)CCN(Cc2cnc(N(C)C)s2)CC1	TDP1 cell noCPT inconclusive, IL-1B inflam inh inconclusive, DT40 TDP1 CPT inconclusive, ELG1 DNA repair inconclusive
COc1ccc(C2=NN(CN3C(=O)C(=O)c4ccccc43)C(c3ccc(C)cc3)C2)cc1 (centres undefined)	TDP1 cell noCPT inconclusive, DT40 TDP1 CPT 18µM, ELG1 DNA repair inconclusive
